Assay [1] can be described thus: antimalarial activity against Dd2 strain (AID 2302;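 active = growth inhibition above 50% at the single 2 µM test dose, taken to imply half-maximal potency below 2 µM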;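 note: 0% = DMSO untreated growth and 100% = chloroquine plus artemisinin killed control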). The settings on record: P. falciparum Dd2 in RBCs, LDH growth readout, 72 h; at 2 µM; stronger effect = higher value.
Assay [2] can be described thus: HepG2 cytotoxicity, primary screen, cytotoxicity control for P. falciparum antimalarial project, cell-based, ATP luminescence (AID 2303;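 active = inhibition above 50%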;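 note: 0% = DMSO wells and 100% = digitonin-killed cells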). Particulars: HepG2 viability, 24-48 h, at 10 µM, stronger effect = higher value.
Assay [3] has as its target L-lactate dehydrogenase (Plasmodium falciparum (isolate CDC / Honduras)) (UniProt Q27743). Nature of the assay: PfLDH activity inhibition – cell lysate, 3D7 strain, counter-screen for P. falciparum growth inhibition project (AID 2304).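 Note: 0% = vehicle and 100% = reference inhibitor.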 Particulars: P. falciparum 3D7 crude extract, LDH APAD/NBT absorbance; at 2 µM; stronger effect = higher value.
A short description of assay [4]: inhibition of 3D7 malaria parasite growth – strain 3D7 (AID 2306).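 Note: 0% = DMSO wells and 100% = chloroquine plus artemisinin control wells.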 Particulars: P. falciparum 3D7 erythrocytic growth, LDH absorbance, 72 h; at 2 µM; stronger effect = higher value.
Assay [5] has as its target Calcium-dependent protein kinase 1 (Plasmodium falciparum (isolate 3D7)) (UniProt P62344). Nature of the assay: PfCDPK1 kinase inhibitors, biochemical, TCAMS library (AID 1159585; cut-off not given, nearly all actives have IC50 up to about 0.98 µM;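 note: inhibitors leave more ATP so luminescence rises with inhibition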). The settings on record: recombinant PfCDPK1, Kinase-Glo ATP depletion luminescence.
For assay [6], the target named is Plasmodium falciparum protein kinase 6 (PK6, PF3D7_1337100) (UniProt Q8IDW1). Nature of the assay: PfPK6 kinase inhibitors, biochemical, TCAMS library (AID 1159586). The settings on record: recombinant PfPK6, Kinase-Glo ATP depletion luminescence.
In assay [7] the target is Protein kinase 7 (PK7), Plasmodium falciparum 3D7 (PF3D7_0213400) (UniProt Q7YTF7). Nature of the assay: inhibition of Plasmodium PK7 catalytic activity – biochemical, TCAMS antimalarial set, Kinase-Glo luminescence (AID 1159587). Particulars: recombinant PfPK7, Kinase-Glo ATP depletion luminescence.
Assay [8] concerns the target Calcium-dependent protein kinase 4 (Plasmodium falciparum (isolate 3D7)) (UniProt Q8IBS5). Description: PfCDPK4 kinase inhibitors, biochemical, TCAMS library (AID 1159588; cut-off not given, nearly all actives have IC50 up to about 0.91 µM). Particulars: recombinant PfCDPK4, Kinase-Glo ATP depletion luminescence.

Unmarked numbers belong to inactive results. For some of these results: Entries with a potency or affinity are not part of this list. The source made the active and inactive calls. Unless noted, the rule behind the calls is not given here.

Chain of Protein kinase 7 (PK7), Plasmodium falciparum 3D7 (PF3D7_0213400) (Q7YTF7 1-343): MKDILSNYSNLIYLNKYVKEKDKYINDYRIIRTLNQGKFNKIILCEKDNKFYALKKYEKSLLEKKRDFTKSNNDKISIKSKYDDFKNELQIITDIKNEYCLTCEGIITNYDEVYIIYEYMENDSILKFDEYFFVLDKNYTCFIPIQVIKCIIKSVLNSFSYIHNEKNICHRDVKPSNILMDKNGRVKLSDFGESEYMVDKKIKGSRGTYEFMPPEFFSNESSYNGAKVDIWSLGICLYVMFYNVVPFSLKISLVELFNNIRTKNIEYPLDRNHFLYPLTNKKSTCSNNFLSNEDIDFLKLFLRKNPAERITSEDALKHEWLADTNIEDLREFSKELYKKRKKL
Chain of L-lactate dehydrogenase (Plasmodium falciparum (isolate CDC / Honduras)) (Q27743 whole entry, looked up): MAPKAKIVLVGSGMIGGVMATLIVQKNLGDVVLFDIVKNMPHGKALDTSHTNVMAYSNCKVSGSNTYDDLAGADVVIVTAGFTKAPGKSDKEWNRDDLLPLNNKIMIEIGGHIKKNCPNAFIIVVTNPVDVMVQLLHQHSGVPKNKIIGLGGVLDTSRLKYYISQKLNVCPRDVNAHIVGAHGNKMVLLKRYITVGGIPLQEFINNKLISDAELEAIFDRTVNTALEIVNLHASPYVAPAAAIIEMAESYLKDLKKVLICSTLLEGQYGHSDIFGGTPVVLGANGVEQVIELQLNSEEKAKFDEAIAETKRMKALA
Chain of Calcium-dependent protein kinase 4 (Plasmodium falciparum (isolate 3D7)) (Q8IBS5 whole entry, looked up): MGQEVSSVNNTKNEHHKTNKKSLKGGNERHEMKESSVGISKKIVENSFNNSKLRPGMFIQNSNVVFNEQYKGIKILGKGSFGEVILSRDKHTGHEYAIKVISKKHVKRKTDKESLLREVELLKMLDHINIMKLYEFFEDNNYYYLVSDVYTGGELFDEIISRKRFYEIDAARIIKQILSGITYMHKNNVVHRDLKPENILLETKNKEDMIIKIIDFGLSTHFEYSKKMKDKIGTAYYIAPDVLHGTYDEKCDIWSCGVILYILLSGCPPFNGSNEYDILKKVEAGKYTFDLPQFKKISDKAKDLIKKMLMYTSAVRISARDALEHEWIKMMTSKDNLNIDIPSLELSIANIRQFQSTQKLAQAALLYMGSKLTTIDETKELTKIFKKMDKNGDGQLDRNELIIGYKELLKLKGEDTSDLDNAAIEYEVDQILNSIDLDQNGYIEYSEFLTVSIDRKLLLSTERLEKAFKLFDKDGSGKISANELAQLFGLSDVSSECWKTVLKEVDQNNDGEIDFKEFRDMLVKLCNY
Chain of Plasmodium falciparum protein kinase 6 (PK6, PF3D7_1337100) (Q8IDW1 1-305): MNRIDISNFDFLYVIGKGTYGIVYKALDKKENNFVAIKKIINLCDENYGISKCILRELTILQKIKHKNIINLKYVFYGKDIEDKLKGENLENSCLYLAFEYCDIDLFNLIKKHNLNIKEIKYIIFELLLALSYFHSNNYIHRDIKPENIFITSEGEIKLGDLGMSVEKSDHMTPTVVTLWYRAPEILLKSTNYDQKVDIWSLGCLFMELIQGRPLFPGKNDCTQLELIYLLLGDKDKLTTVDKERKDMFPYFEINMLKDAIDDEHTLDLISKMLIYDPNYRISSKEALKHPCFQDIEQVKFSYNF
Chain of Calcium-dependent protein kinase 1 (Plasmodium falciparum (isolate 3D7)) (P62344 whole entry, looked up): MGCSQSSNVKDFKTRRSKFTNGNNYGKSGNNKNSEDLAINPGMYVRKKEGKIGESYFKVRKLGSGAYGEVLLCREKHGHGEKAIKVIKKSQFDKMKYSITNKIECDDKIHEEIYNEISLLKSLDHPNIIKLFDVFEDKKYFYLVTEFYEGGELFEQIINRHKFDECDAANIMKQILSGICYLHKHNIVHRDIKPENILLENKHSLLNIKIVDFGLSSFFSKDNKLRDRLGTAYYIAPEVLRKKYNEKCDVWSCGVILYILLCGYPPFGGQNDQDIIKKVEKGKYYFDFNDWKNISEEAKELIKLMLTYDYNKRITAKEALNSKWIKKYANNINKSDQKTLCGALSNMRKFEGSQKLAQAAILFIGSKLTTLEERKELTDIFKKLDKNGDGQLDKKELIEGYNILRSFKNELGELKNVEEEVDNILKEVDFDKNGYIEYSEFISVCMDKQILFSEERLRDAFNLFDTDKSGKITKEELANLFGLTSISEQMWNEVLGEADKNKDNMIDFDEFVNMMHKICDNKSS

In the case of `CC(C)N1CCN(C(CN2CCN(CCCOc3cccc(-c4ccccc4)c3)CC2)c2ccc(F)cc2)CC1` (stereo not given), the growth inhibition in assay [1] is 99% (active); in assay [4] it was 100% (active). Besides, the inhibition in assay [2] is 100% (active); in assay [3] it was -2%. The outcome in assay [5], in assay [6], in assay [7] and in assay [8] was inactive.

As for `Cc1cc(N[C@@H](Cc2ccccc2)C(=O)NCc2cccc(F)c2)nc(NCCc2ccccc2)n1`, the figures for the growth inhibition in assay [1] and in assay [4] were 73% (active) and 101% (active), respectively. The inhibition is 7% in assay [2] and 0% in assay [3]. The outcome in assay [5], in assay [6], in assay [7] and in assay [8] was inactive.

Regarding `N#Cc1ccc(CN2CCC(Oc3ccc(NC(=O)c4ccco4)cc3Cl)C2)cc1` (stereo not given), the growth inhibition in assay [1] and in assay [4] was 95% (active) throughout. Moreover, the inhibition is 13% in assay [2] and -2% in assay [3]. Besides, the outcome in assay [5], in assay [6], in assay [7] and in assay [8] was inactive.

`O=C(Nc1ccc(OC2CCN(Cc3ccccc3)C2)c(Cl)c1)c1ccc(F)cc1` (stereo not given): the growth inhibition in assay [1] is 87% (active); in assay [4], 90% (active). Moreover, the inhibition in assay [2] and in assay [3] was 7% in each case. Further, the result in assay [5], in assay [6], in assay [7] and in assay [8] was inactive.

In the case of `COc1ccc2ncc(F)c(CCN3C[C@H](CNCc4cc(F)c5c(c4)NC(=O)CO5)[C@H](O)C3)c2n1`, the growth inhibition was 23% in assay [1] and 94% (active) in assay [4]. The inhibition in assay [2] was 3%; in assay [3], -7%. In addition, the outcome in assay [5], in assay [6], in assay [7] and in assay [8] was inactive.

With `CCOCc1cnc(C)nc1NCC(=O)c1c(C)[nH]c2cc(C)ccc12`, the growth inhibition is 76% (active) in assay [1] and 89% (active) in assay [4]. Besides, the values for the inhibition in assay [2] and in assay [3] were 8% and 4%, respectively. For the same compound, the result in assay [5], in assay [6], in assay [7] and in assay [8] was inactive.

For `CN(C)S(=O)(=O)c1ccc(C(=O)N(c2nc(-c3ccccc3)cs2)C2CCCCC2)cc1`, the growth inhibition in assay [1] was 46%; in assay [4], 98% (active). Besides, the inhibition in assay [2] was 7%; in assay [3] it was -3%. Moreover, the result in assay [5], in assay [6], in assay [7] and in assay [8] was inactive.

For `Cc1cccc2[nH]c(-c3ccc(-c4cccc(CNCC5CCCO5)c4)cc3)nc12` (stereo not given), the growth inhibition in assay [1] was 50% (active); in assay [4], 101% (active). The inhibition in assay [2] is 18%; in assay [3], -5%. Further, the result in assay [5], in assay [6], in assay [7] and in assay [8] was inactive.

Take `NC(=O)c1cccc(Nc2nccc(Nc3ccc4[nH]c(-c5ccccc5)cc4c3)n2)c1`: the growth inhibition in assay [1] is 98% (active); in assay [4], 101% (active). The figures for the inhibition in assay [2] and in assay [3] were 28% and -2%, respectively. In addition, the result in assay [5], in assay [6], in assay [7] and in assay [8] was inactive.

As to `NC(N)=NCCCN(Cc1ccccc1)c1ccc(Cl)cc1`, the values for the growth inhibition in assay [1] and in assay [4] were 98% (active) and 100% (active), respectively. Further, the inhibition in assay [2] is -9%; in assay [3] it was -7%. For the same compound, the result in assay [5], in assay [6], in assay [7] and in assay [8] was inactive.

Regarding `CCN1CCN(c2cc(C)c3cc(NC(=O)c4cncc(Br)c4)ccc3n2)CC1`, the growth inhibition is 63% (active) in assay [1] and 97% (active) in assay [4]. For the same compound, the inhibition in assay [2] and in assay [3] was 3% in each case. Moreover, the result in assay [5], in assay [6], in assay [7] and in assay [8] was inactive.

In the case of `CCOC(=O)NC1=NC(C)(C)N(OCCCOc2cc(Cl)c(Cl)cc2Cl)C(N)=N1`, the growth inhibition in assay [1] was 94% (active); in assay [4], 97% (active). In addition, the inhibition in assay [2] is 63% (active); in assay [3], -2%. The outcome in assay [5], in assay [6], in assay [7] and in assay [8] was inactive.

As for `Cc1noc(C)c1-c1cccc(CNCc2cccc(-c3cccc(-c4nc5ccccc5[nH]4)c3)c2)c1`, the values for the growth inhibition in assay [1] and in assay [4] were 54% (active) and 102% (active), respectively. The inhibition in assay [2] is 22%; in assay [3], 2%. Besides, the result in assay [5], in assay [6], in assay [7] and in assay [8] was inactive.

On to `COc1ccc(C)cc1NC(=O)CSc1nc2cccnc2n1C1CCCCC1`, for which the growth inhibition in assay [1] was 78% (active); in assay [4], 89% (active). The inhibition in assay [2] was 14%; in assay [3] it was -8%. Besides, the outcome in assay [5], in assay [6], in assay [7] and in assay [8] was inactive.

Take `CN1CCN(Cc2nc(-c3ccc4c(Nc5ccc(Oc6ccccc6)cc5)ccnc4c3)cs2)CC1`: the growth inhibition was 99% (active) in assay [1] and 100% (active) in assay [4]. The inhibition in assay [2] was 15%; in assay [3], 0%. The result in assay [5], in assay [6], in assay [7] and in assay [8] was inactive.

With `COc1ccc(Nc2ncc3c(-c4cccc(NC(=O)c5ccccc5)c4)c[nH]c3n2)cc1OC`, the growth inhibition in assay [1] is 95% (active); in assay [4] it was 101% (active). The inhibition in assay [2] was 54% (active); in assay [3] it was -7%. The outcome in assay [5], in assay [6], in assay [7] and in assay [8] was inactive.

On to `Cc1cc(NCCC(=O)Nc2ccccc2)nc(NCCc2ccccc2)n1`, for which the growth inhibition in assay [1] was 8%; in assay [4] it was 99% (active). Moreover, the inhibition in assay [2] was -8%; in assay [3], -3%. The result in assay [5], in assay [6], in assay [7] and in assay [8] was inactive.

Consider `Cc1cc(-c2ccc(CNCCc3cccs3)cc2)ccc1S(=O)(=O)NCc1ccccc1`, for which the growth inhibition was -2% in assay [1] and 94% (active) in assay [4]. Besides, the inhibition in assay [2] is 28%; in assay [3], 3%. Also, the result in assay [5], in assay [6], in assay [7] and in assay [8] was inactive.

As for `Cc1cccc2[nH]c(-c3ccc(-c4ccc(CNCC(C)C)cc4)cc3)nc12`, the growth inhibition in assay [1] is 90% (active); in assay [4], 100% (active). Besides, the figures for the inhibition in assay [2] and in assay [3] were 14% and -1%, respectively. The result in assay [5], in assay [6], in assay [7] and in assay [8] was inactive.

Turning to `CCCCCN1CCC(NS(=O)(=O)c2cccc(C(=O)Nc3cccc(C(F)(F)F)c3)c2)C1` (stereo not given), the growth inhibition was 17% in assay [1] and 86% (active) in assay [4]. Further, the inhibition in assay [2] is 25%; in assay [3] it was -5%. The result in assay [5], in assay [6], in assay [7] and in assay [8] was inactive.

Source of the values: PubChem BioAssay.
